Measured values reported in PubChem BioAssay (EPA / NIEHS).
Several values for one entry are separate records, joined by “and”; a condition that tells them apart may be missing. Equal values may be shown once. Some compounds were tested as several samples or in several runs, with calls that do not always agree. Activity calls are given as the source filed them. The calls were made as follows: active = hit-call score of the fitted dose curve at least 0.9, where 1 is the maximum; inactive = score below 0.9.

How the values were obtained:
[1] = read-out: TIMP metallopeptidase inhibitor 2 (TIMP2), TIMP2 (gene 7077); test: BSK_KF3CT_TIMP2: BioMAP Diversity Plus: KF3CT Assay for TIMP metallopeptidase inhibitor 2 (TIMP2) Biomarker Activity (AID 2283071); details: primary human keratinocytes with fibroblasts; actives raise or lower the signal
Outline: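 Measurements come from ELISA detection of TIMP-2 at 24 hours in a dosed human keratinocyte and foreskin fibroblast co-culture. DMSO serves as negative control and baseline.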

[2] = read-out: Transforming growth factor beta 1 (TGFb1), TGFB1 (gene 7040); test: BSK_KF3CT_TGFb1: BioMAP Diversity Plus: KF3CT Assay for Transforming growth factor beta 1 (TGFb1) Biomarker Activity (AID 2283072); details: primary human keratinocytes with fibroblasts; actives raise or lower the signal
Outline: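 TGF-b1 ELISA on a 24 h dosed co-culture of human keratinocytes and foreskin fibroblasts; cytotoxicity tracked in parallel cultures by SRB staining.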

[3] = read-out: Matrix Metallopeptidase 9 (MMP9), MMP9 (gene 4318); test: BSK_KF3CT_MMP9: BioMAP Diversity Plus: KF3CT Assay for Matrix Metallopeptidase 9 (MMP9) Biomarker Activity (AID 2283074); details: primary human keratinocytes with fibroblasts; actives raise or lower the signal;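 as to AC50: MMP9 protein level quantified by ELISA in the co-culture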
Outline: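 Values come from bidirectional fitting relative to DMSO of MMP-9 levels, which were measured by ELISA. Measurements were taken 24 h after chemical dosing of a keratinocyte and foreskin fibroblast co-culture.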

[4] = read-out: E-selectin (Homo sapiens) (UniProt P16581); test: BSK_LPS_Eselectin: BioMAP Diversity Plus: LPS Assay for Eselectin Biomarker Activity (AID 2283077); details: primary human HUVEC with PBMC; actives raise or lower the signal
Outline: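 Primary human vascular co-culture (endothelium plus PBMC) was dosed with chemical, then E-selectin quantified by ELISA at 24 h. Endpoint values derive from bidirectional curve fitting relative to DMSO.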

[5] = BSK_LPS_SRB: Viability Assessment in the BioMAP Diversity Plus: LPS Assay (AID 2283079); details: primary human HUVEC with PBMC;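 also: total protein by sulforhodamine B absorbance as a cytotoxicity measure; measured one day after compound addition; fitted in both directions against DMSO so loss or gain of signal counts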
Outline: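 Readout is SRB absorbance at 560 nm (0.1% stain, TCA-fixed parallel cultures) as a total-protein cytotoxicity measure. Cells: primary human umbilical vein endothelium plus peripheral blood mononuclear cells, 24 h after chemical exposure; DMSO served as baseline.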

[6] = read-out: Interleukin-1 alpha (IL1a), IL1A (gene 3552); test: BSK_LPS_IL1a: BioMAP Diversity Plus: LPS Assay for Interleukin-1 alpha (IL1a) Biomarker Activity (AID 2283080); details: primary human HUVEC with PBMC; actives raise or lower the signal
Outline: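 ELISA read-out of IL-1 alpha from a human primary vascular co-culture (endothelium plus PBMC) under LPS, sampled 24 hours post-dosing. Activity was fitted in both directions relative to DMSO controls.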

[7] = read-out: Monocyte Chemoattractant Protein-1 (MCP1), CCL2 (gene 6347); test: BSK_LPS_MCP1: BioMAP Diversity Plus: LPS Assay for Monocyte Chemoattractant Protein-1 (MCP1) Biomarker Activity (AID 2283081); details: primary human HUVEC with PBMC; actives raise or lower the signal;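 as to AC50: secreted MCP-1 protein quantified by ELISA in culture supernatant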
Outline: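 Human endothelial–PBMC co-cultures were dosed with chemical, then LPS-driven MCP-1 levels were quantified by ELISA at 24 h. Activity in either direction was fitted versus DMSO negative control.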

[8] = BSK_LPS_PGE2: BioMAP Diversity Plus: LPS Assay for Prostaglandin E2 (PGE2) Biomarker Activity (AID 2283082); details: primary human HUVEC with PBMC; actives raise or lower the signal;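 as to AC50: secreted prostaglandin E2 measured by ELISA in LPS-stimulated co-culture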
Outline: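 Primary human endothelial cells and blood mononuclear cells, co-cultured with LPS, receive test chemical; PGE2 ELISA follows at 24 h, with SRB-stained parallel cultures flagging cytotoxicity.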

[9] = read-out: Macrophage colony-stimulating factor (MCSF), CSF1 (gene 1435); test: BSK_LPS_MCSF: BioMAP Diversity Plus: LPS Assay for Macrophage colony-stimulating factor (MCSF) Biomarker Activity (AID 2283083); details: primary human HUVEC with PBMC; actives raise or lower the signal
Outline: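 ELISA readout of M-CSF after 24 h compound exposure in a human endothelial/PBMC co-culture. Activity, in either direction, is fitted relative to DMSO vehicle.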

[10] = read-out: Tissue Factor, F3 (gene 2152); test: BSK_LPS_TissueFactor: BioMAP Diversity Plus: LPS Assay for Tissue Factor Biomarker Activity (AID 2283084); details: primary human HUVEC with PBMC; actives raise or lower the signal
Outline: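 ELISA signal for cell-surface Tissue Factor (CD142) was read 24 h after compound dosing of an LPS-stimulated human endothelial–PBMC primary co-culture. Gain or loss of signal was scored relative to DMSO.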

[11] = read-out: Tumor necrosis factor (Homo sapiens) (UniProt P01375); test: BSK_LPS_TNFa: BioMAP Diversity Plus: LPS Assay for Tumour Necrosis Factor alpha (TNFa) Biomarker Activity (AID 2283085); details: primary human HUVEC with PBMC; actives raise or lower the signal;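 as to AC50: TNFa protein level quantified by ELISA in the co-culture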
Outline: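 ELISA-based TNFa endpoint in a human endothelial–PBMC co-culture sampled 24 h post-exposure. Curves were fitted in both directions using DMSO as baseline of activity.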

[12] = read-out: Vascular cell adhesion molecule 1 (VCAM1), VCAM1 (gene 7412); test: BSK_LPS_VCAM1: BioMAP Diversity Plus: LPS Assay for Vascular cell adhesion molecule 1 (VCAM1) Biomarker Activity (AID 2283086); details: primary human HUVEC with PBMC; actives raise or lower the signal
Outline: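 Measured by ELISA: VCAM-1 in LPS-activated HUVEC/PBMC co-cultures 24 h after treatment. Values reflect bidirectional fitting with DMSO as baseline.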

CD38, CD38 (gene 952) = test: BSK_SAg_CD38: BioMAP Diversity Plus: SAg Assay for CD38 Biomarker Activity (AID 2283087); details: primary human HUVEC with PBMC; actives raise or lower the signal
Outline: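 Measures CD38 on a human endothelial/PBMC co-culture driven by SEB and TSST-1, 24 h after compound exposure, using ELISA with fluorescence detection; DMSO defines baseline for bidirectional curve fitting.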

CD40, CD40 (gene 958) [13] = test: BSK_SAg_CD40: BioMAP Diversity Plus: SAg Assay for CD40 Biomarker Activity (AID 2283088); details: primary human HUVEC with PBMC; actives raise or lower the signal
Outline: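 Compounds were dosed onto a human primary endothelial–PBMC co-culture, and after 24 h CD40 was quantified by ELISA using a fluorescence signal. Activity in either direction was fitted relative to DMSO.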

CD69, CD69 (gene 969) = test: BSK_SAg_CD69: BioMAP Diversity Plus: SAg Assay for CD69 Biomarker Activity (AID 2283089); details: primary human HUVEC with PBMC; actives raise or lower the signal;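 as to AC50: cell surface CD69 protein quantified by ELISA with fluorescence detection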
Outline: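 Endothelial/PBMC co-culture; chemical added; 24 h incubation; CD69 ELISA with fluorescence detection; bidirectional fit vs DMSO.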

[14] = read-out: Interleukin-8 (IL8), CXCL8 (gene 3576); test: BSK_LPS_IL8: BioMAP Diversity Plus: LPS Assay for Interleukin-8 (IL8) Biomarker Activity (AID 2283078); details: primary human HUVEC with PBMC; actives raise or lower the signal
Outline: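 Readout is IL-8 by ELISA, taken 24 h after compounds were added to LPS-stimulated endothelial/PBMC co-cultures. Both increases and decreases relative to DMSO control were scored through bidirectional fitting.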

CD40, CD40 (gene 958) [15] = test: BSK_LPS_CD40: BioMAP Diversity Plus: LPS Assay for CD40 Biomarker Activity (AID 2283076); details: primary human HUVEC with PBMC; actives raise or lower the signal
Outline: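 Cells were dosed, incubated 24 h, then assayed for CD40 by ELISA. Gain or loss of signal was analysed relative to DMSO controls. The culture paired human umbilical vein endothelium with peripheral blood mononuclear cells.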

[16] = read-out: urokinase plasminogen activator (uPA), PLAU (gene 5328); test: BSK_KF3CT_uPA: BioMAP Diversity Plus: KF3CT Assay for urokinase plasminogen activator (uPA) Biomarker Activity (AID 2283075); details: primary human keratinocytes with fibroblasts; actives raise or lower the signal
Outline: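 Values derive from bidirectional fitting against DMSO controls. Keratinocyte/foreskin fibroblast co-cultures received chemical; 24 h later uPA was detected by ELISA, with SRB total-protein staining in parallel wells for overt cytotoxicity.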

Measured: AC50

Chain of Tumor necrosis factor (Homo sapiens) (P01375 whole entry, looked up): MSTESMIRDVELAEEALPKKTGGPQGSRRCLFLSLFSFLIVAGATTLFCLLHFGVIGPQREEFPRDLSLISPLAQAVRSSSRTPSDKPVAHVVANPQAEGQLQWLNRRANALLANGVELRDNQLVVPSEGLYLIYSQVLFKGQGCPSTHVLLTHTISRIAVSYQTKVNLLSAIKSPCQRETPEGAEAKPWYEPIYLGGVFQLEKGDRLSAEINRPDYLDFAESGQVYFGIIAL
Chain of E-selectin (Homo sapiens) (P16581 whole entry, looked up): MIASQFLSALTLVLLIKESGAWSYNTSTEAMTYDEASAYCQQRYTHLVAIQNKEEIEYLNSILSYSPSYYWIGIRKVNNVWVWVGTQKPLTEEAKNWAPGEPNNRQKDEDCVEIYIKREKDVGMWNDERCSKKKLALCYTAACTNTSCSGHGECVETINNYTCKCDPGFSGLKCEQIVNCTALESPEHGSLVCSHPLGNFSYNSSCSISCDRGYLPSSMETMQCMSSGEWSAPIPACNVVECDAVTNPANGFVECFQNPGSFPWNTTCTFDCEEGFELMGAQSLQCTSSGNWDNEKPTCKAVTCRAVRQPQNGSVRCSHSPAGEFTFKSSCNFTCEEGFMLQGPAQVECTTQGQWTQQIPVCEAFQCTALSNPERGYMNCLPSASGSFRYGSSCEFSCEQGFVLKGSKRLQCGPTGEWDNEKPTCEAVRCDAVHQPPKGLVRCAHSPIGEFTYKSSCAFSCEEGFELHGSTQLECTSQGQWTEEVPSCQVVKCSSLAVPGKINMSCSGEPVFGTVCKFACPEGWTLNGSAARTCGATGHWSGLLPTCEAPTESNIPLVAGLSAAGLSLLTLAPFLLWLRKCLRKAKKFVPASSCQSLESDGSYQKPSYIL

C1CC2OC2CC1C1CO1 (configuration not stated)
not listed: [14] | CD40, CD40 (gene 958) [15] | [16]
inactive: all other assays above

CCC(C)(c1ccc(O)cc1)c1ccc(O)cc1
active: [5] 20 µM | [8] 13.3 µM | [9] 20 µM | [12] 20 µM | CD38, CD38 (gene 952) 25.6 µM | CD40, CD40 (gene 958) [13] 20 µM | CD69, CD69 (gene 969) 20 µM
not listed: CD40, CD40 (gene 958) [15] | [16]
inactive: all other assays above

Clc1ccc(Cl)cc1
not listed: [16]
inactive: all other assays above

ClC1=C(Cl)[C@]2(Cl)[C@@H]3[C@@H](Cl)[C@H]4O[C@H]4[C@@H]3C1(Cl)C2(Cl)Cl
active: [5] 6.81 µM | [11] 2.42 µM | CD38, CD38 (gene 952) 8.15 µM | CD40, CD40 (gene 958) [13] 11.6 µM
not listed: [14]
inactive: all other assays above

ClC1=C(Cl)[C@]2(Cl)[C@@H]3[C@H]4C[C@H]([C@@H]5O[C@H]45)[C@@H]3[C@@]1(Cl)C2(Cl)Cl
active: [5] 7.24 µM | [11] 4.16 µM | CD40, CD40 (gene 958) [13] 8.47 µM
not listed: [12] | CD40, CD40 (gene 958) [15] | [16]
inactive: all other assays above

CCCCCCCCCc1ccc(O)cc1
active: [1] 14.6 µM | [2] 13.5 µM | [3] 13.2 µM | [16] 17.2 µM | CD40, CD40 (gene 958) [15] 22.6 µM | [4] 29.9 µM | [5] 23.1 µM | [6] 22 µM | [7] 32.2 µM | [8] 7.76 µM | [9] 23.6 µM | [10] 31.3 µM | [11] 36.5 µM | [12] 22 µM | CD38, CD38 (gene 952) 15.9 µM | CD40, CD40 (gene 958) [13] 20.3 µM | CD69, CD69 (gene 969) 22.7 µM

CC1=C2C[C@H]3[C@@H](CC=C4C[C@@H](O)CC[C@@]43C)[C@@H]2CC[C@]12O[C@@H]1C[C@H](C)CN[C@H]1[C@H]2C
not listed: [14]
inactive: all other assays above

NS(=O)(=O)C(F)(F)C(F)(F)C(F)(F)C(F)(F)C(F)(F)C(F)(F)C(F)(F)C(F)(F)F
inactive: [7] | [8] | [10] | [12]
active: [1] 26 µM and 40.7 µM and 44.4 µM | [2] 9.43 µM | [3] 12.2 µM and 19.9 µM and 20.4 µM | CD40, CD40 (gene 958) [15] 23.9 µM and 39.6 µM and 39.1 µM | [4] 29.7 µM and 54.3 µM and 58.5 µM | [14] 30.1 µM and 45.6 µM and 49.8 µM | [5] 28.9 µM and 44.6 µM and 44.3 µM | [6] 32.1 µM and 48.7 µM and 52.2 µM | [7] 55.7 µM and 57.3 µM | [8] 52.2 µM and 51.9 µM | [9] 30.9 µM and 54.9 µM and 51.8 µM | [10] 44.6 µM | [11] 28.6 µM and 49.6 µM and 49.3 µM | [12] 53.8 µM and 46.6 µM | CD38, CD38 (gene 952) 27.8 µM and 43.8 µM and 42.4 µM | CD40, CD40 (gene 958) [13] 27.7 µM and 46.1 µM and 45.8 µM | CD69, CD69 (gene 969) 27.4 µM and 40.8 µM and 43.4 µM

CC#Cc1cc(C)nc(Nc2ccccc2)n1
active: [8] 8.96 µM
not listed: CD40, CD40 (gene 958) [15]
inactive: all other assays above

COS(=O)(=O)OC
active: [11] 0.318 µM
inactive: all other assays above

CCNc1nc(NC(C)C)nc(SC)n1
active: [11] 5.99 µM | CD38, CD38 (gene 952) 14.9 µM
not listed: CD40, CD40 (gene 958) [15]
inactive: all other assays above

CCC(C)c1cc([N+](=O)[O-])cc([N+](=O)[O-])c1O (configuration not stated)
inactive: [1] | [2] | [10] | [11]
active: [3] 12.6 µM | [4] 27 µM | [5] 20 µM | [6] 29.2 µM | [7] 15 µM | [8] 6.51 µM | [9] 20 µM | [12] 20 µM | CD38, CD38 (gene 952) 18.7 µM | CD40, CD40 (gene 958) [13] 14.3 µM | CD69, CD69 (gene 969) 12.4 µM
